proKLK7 act: activates the human kallikrein-7 zymogen; P49862; purified proKLK7, EDANS-DABCYL substrate fluorescence; 100% is mature enzyme control, 0% vehicle; activation, % at 7 µM; actives 0.9% (n = 370,000);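 active means activation above the mean of all tested compounds plus 3 SD, computed per campaign excluding outliers beyond control limits, cut at about 13% in these data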
NR3A LBD binder: modulators (binders) of human NR3A ligand-binding domain. NR3A LBD differential scanning fluorimetry, Tm shift; 0% = protein alone, 100% = glycine-bound protein. Tm shift relative to glycine control, % at 25 µM. actives 2.5% (n = 340,000);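 active means melting temperature shift of at least 10% of the positive control shift, at one fixed dose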
ADAM10 inh: ADAM10 inhibition, QFRET primary screen. actives 0.62% (n = 370,000). inhibition, % at 7 µM. recombinant ADAM10, EDANS/DABCYL FRET peptide cleavage, 3 h. O14672. AID 720582;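 active means inhibition above a per-campaign cutoff equal to the mean of compounds falling between control-based bounds plus 3 SD, cut at about 20% in these data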
AHR activator: human AHR activation; P35869; AHR-responsive luciferase reporter cells, luminescence; activation, % at 5 µM; actives 2.5% (n = 320,000); in the data active means activation above about 47%
Target sequence (P35869 whole entry, looked up): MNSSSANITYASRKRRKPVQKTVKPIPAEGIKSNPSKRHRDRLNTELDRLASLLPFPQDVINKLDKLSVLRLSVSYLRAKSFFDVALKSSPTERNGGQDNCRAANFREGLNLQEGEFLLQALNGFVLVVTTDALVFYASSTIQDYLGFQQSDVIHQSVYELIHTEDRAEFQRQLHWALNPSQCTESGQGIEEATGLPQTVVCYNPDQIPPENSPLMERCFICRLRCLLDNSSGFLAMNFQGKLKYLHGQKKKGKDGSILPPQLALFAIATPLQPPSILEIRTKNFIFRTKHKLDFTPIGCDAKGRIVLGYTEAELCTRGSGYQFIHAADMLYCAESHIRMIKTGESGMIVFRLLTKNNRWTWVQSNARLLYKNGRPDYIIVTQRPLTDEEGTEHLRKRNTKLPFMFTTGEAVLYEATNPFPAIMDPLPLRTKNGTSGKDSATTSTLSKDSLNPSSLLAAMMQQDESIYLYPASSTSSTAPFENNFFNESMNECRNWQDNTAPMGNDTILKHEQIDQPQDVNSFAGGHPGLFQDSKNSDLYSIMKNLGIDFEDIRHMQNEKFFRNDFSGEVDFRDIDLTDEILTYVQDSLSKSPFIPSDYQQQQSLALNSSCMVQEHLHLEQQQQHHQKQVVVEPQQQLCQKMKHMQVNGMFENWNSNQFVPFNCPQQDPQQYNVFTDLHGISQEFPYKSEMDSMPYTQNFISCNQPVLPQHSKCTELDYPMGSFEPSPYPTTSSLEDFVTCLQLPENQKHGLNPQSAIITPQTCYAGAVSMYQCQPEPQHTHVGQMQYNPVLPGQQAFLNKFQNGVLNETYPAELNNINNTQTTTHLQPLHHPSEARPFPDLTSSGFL
ADAM17 inh: inhibitors of human ADAM17 | recombinant ADAM17, EDANS/DABCYL FRET peptide cleavage | inhibition, % at 6.95 µM | actives 0.83% (n = 370,000) | AID 720648;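 active means inhibition above the mean of compounds lying between control limits plus 3 SD, set per campaign, cut at about 8.5% in these data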
rCAG binder: molecules binding r(CAG) RNA repeats | r(CAG) RNA repeat, TO-PRO-1 dye displacement fluorescence | inhibition, % at 3 µM | actives 1.3% (n = 370,000);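 active means inhibition above the plate cutoff, the mean of all test compounds on that plate plus 3 SD, cut at about 35% in these data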;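 further: higher means more dye released from RNA so lower well fluorescence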
Hits are given with their value; . = inactive; / = no result given. Rows were chosen to be rich in hits. Some 7% of all compounds tested hit in one or more screens of this group.

SMILES	proKLK7 act	NR3A LBD binder	ADAM10 inh	AHR activator	ADAM17 inh	rCAG binder
CCOC(=O)C1=C[C@@H](C(C)C)N(S(=O)(=O)c2ccc(C)cc2)[C@H]1c1ccc(C(F)(F)F)cc1	.	/	.	/	.	.
CC(C)C[C@H]1COc2cccc(NCCO)c2S(=O)(=O)N1	.	/	.	/	.	.
COc1ccc(NC(=O)Nc2ccc3c(c2)CCC3)cc1	.	14	.	.	.	.
c1ccc(CSc2ccc3nnc(-c4cccnc4)n3n2)cc1	.	14	.	.	.	.
COc1ccc(S(=O)(=O)N(CCCN2CCOCC2)Cc2cccc(OC)c2OC)cc1	.	.	.	.	.	.
Cc1cc(OC(C)C(=O)NC(Cc2c[nH]c3ccc(O)cc23)C(=O)O)c2c(C)c(C)c(=O)oc2c1 (configuration not stated)	.	.	.	.	.	.
CCCCNC(=O)C1(C)CCN1C(=O)c1cc(-c2cccs2)oc1C (configuration not stated)	.	/	.	/	.	.
O=C(CSc1ccsc1[N+](=O)[O-])NCCc1ccccc1	.	.	.	48	.	.
CC(=O)C1=C(C)N(Cc2ccc(F)cc2)C(=S)NC1c1ccc(Cl)cc1 (configuration not stated)	.	/	.	/	.	.
COc1cccc(CNC(=O)C[C@H]2CC[C@H]3[C@@H](COc4ccc(NC(=O)c5cccs5)cc4C(=O)N3C)O2)c1	.	/	.	/	.	.
CC1(C(=O)NS(=O)(=O)c2ccccc2)CCN1C(=O)CC1CCCCC1 (configuration not stated)	.	/	.	/	.	.
COc1ccc(NC(=O)CSc2nnc(-c3ccccn3)n2N)cc1	.	.	.	.	.	.
O=[N+]([O-])c1ccc2[nH]c(O)c(N=Nc3ccc(F)cc3)c2c1	.	.	.	.	.	.
COC(=O)c1ccc(NC(=O)C(=O)N2CCN(C(=S)NCCc3ccccc3)CC2)cc1	.	14.8	.	.	.	.
COc1ccc(C(=O)N/C(=C\c2ccccc2)C(=O)N2CCOCC2)cc1	.	.	.	.	.	.
Cc1ccc(C)c(S(=O)(=O)N2CCC(c3nc4c(nnn4Cc4ccc(F)cc4)c(=O)[nH]3)CC2)c1	.	.	.	.	.	.
CC1CN(c2ccnc3cc(Cl)ccc23)CCN1C(=O)c1ccc(Cl)cc1 (configuration not stated)	/	/	.	/	.	/
CCOC(=O)c1ccc2nc(NC(=O)c3ccco3)sc2c1	.	15.9	.	.	.	.
CCOc1ccc(/C=N/NC(=O)c2nnn(-c3nonc3N)c2CN(C)C2CCCCC2)cc1	.	.	.	.	.	.
O=[N+]([O-])c1ccc(/C=C/C2=NN(c3ccccc3)C(c3ccco3)C2)cc1 (configuration not stated)	.	263	.	.	.	.
COc1cc(/C=N/Nc2snc(SC)c2C#N)ccc1O	.	20	.	73	.	.
CO/N=C/c1ccc(N2CCN(C(=O)c3ccc(Cl)cc3Cl)CC2)c([N+](=O)[O-])c1	.	.	20.0	.	.	.
COC(=O)C1=C(C)N(Cc2ccc(C(F)(F)F)cc2)C(=NCc2ccc3c(c2)OCO3)NC1c1ccccc1C(F)(F)F (configuration not stated)	.	/	.	/	.	.
Cc1cccc(C(=O)Nc2ccc(C(=O)N/N=C/c3ccc4c(c3)OCO4)cc2)c1	.	24.3	.	.	.	.
COc1cc2ccccc2cc1C(=O)Nc1cccnc1	.	.	.	77	.	.
SMILES	proKLK7 act	NR3A LBD binder	ADAM10 inh	AHR activator	ADAM17 inh	rCAG binder
Nc1ccc2ccc(NS(=O)(=O)N3CCCCC3)cc2c1	.	/	.	/	.	.
Cc1ccc(-c2cc3nc(-c4ccccc4)cc(N)n3n2)cc1	.	13	.	.	.	.
COc1ccc(C(CC(=O)Nc2ccc(F)cc2)c2ccccc2)cc1 (configuration not stated)	.	.	.	.	.	.
NCCN1CCN(S(=O)(=O)c2ccc3c(c2)CCN3C(=O)C2CCC2)CC1	.	/	.	/	.	.
Cc1ccc(-c2cc3nc(-c4ccccc4)cc(N4CCOCC4)n3n2)cc1	.	.	.	/	.	.
Cc1cc(N/N=C/c2ccccc2F)nc(NCc2ccccc2)n1	.	.	.	.	.	.
Cc1cc(C)n(-c2nc(N(c3ccccc3)c3ccccc3)nc(-n3nc(C)cc3C)n2)n1	/	34	/	.	/	/
O=C(O)c1cccc(Nc2nc3ccccc3nc2NS(=O)(=O)c2ccc(F)cc2)c1	.	.	.	.	.	.
C[C@H](O)[C@@H]1CN2CCc3c([nH]c4c(-c5ccccc5)cccc34)[C@@H]2C[C@@H]1N(C)C(=S)Nc1ccc(C#N)cc1	.	/	.	/	.	.
NC1=NC2(CCCCC2)N=C(Nc2ccc(Br)cc2)N1	.	.	.	72	.	.
Cc1cccc2c(N)c3c(nc12)N(C)CC3	.	16	.	.	.	.
Cc1ccc(C)c(Nc2nc(-c3ccncc3)nc3ccccc23)c1	.	.	.	67.9	.	.
COc1ccc(C(=O)CN2CCN(S(=O)(=O)c3cccc([N+](=O)[O-])c3)CC2)cc1	.	.	.	.	.	.
N=C1/C(=C\c2ccc(OC(=O)c3ccccc3)cc2)C(=O)N=C2SC(N3CCOCC3)=NN12	.	.	.	.	.	42.4
c1ccc(-c2nnc(-c3ccccc3)o2)cc1	.	.	.	58.8	.	.
Clc1cccc(-c2nnc(-c3ccccc3)o2)c1	.	.	.	65.3	.	.
CC(COc1ccccc1)CN1CCC(C(O)(c2ccccc2)c2ccccc2)CC1 (configuration not stated)	.	/	.	/	.	.
CCCC(=O)Nc1cc(=O)n(C)c(=O)n1C	.	.	.	.	.	.
COc1cccc(Nc2nc(NCCO)c3ccccc3n2)c1	.	.	.	49	.	.
COc1cccc(Nc2nc3ccccc3nc2NS(=O)(=O)c2ccc(NC(C)=O)cc2)c1	/	22.1	/	.	/	/
CC(Sc1ccc2c(c1)OCCO2)C(=O)Nc1ccc2c(c1)OCO2 (configuration not stated)	.	.	.	.	.	.
Cc1ccc(NC(=O)c2ccccc2O)cc1	.	.	.	.	.	.
COc1ccc(OC)c(/C=N/NC(=O)CC(=O)NCc2ccccc2)c1	.	.	.	.	.	.
O=C(/C=C/c1ccccc1)Nc1ccc(S(=O)(=O)N2CCOCC2)cc1	.	31.3	.	.	.	.
COc1cc(OC)cc(C(=O)NCC(=O)OCC(=O)c2cc(C)n(Cc3ccco3)c2C)c1	.	19	.	.	.	.
CC1CCN(CC(=O)n2c3c(c4ccccc42)CCCC3)CC1	.	.	.	49.5	.	.
Cc1cc([N+](=O)[O-])nn1CC(=O)N/N=C/c1ccccc1F	.	.	.	.	.	.
